# Laboratory results taken from the supplement of paper PMC8728848.
# This excerpt belongs to a sample that is enriched for the strongest signals.
# Experiments:
# Assay in all cases: glycan array binding signal (z-score within array); higher = stronger binding
# Settings in all cases: glycan notation: IUPAC condensed, linker removed
# [1] = target: Fuc(a1-2)Gal(b1-3)GalNAc(b1-3)Gal
# Summary of the method: (§1)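 From the Consortium for Functional Glycomics database, 3228 arrays were curated, keeping only those whose protein sequence was available. Binding is given as a within-array Z-score averaged across arrays sharing a protein sequence and across linkers. Negative Z-scores can be read as non-binding.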
# [2] = target: Fuc(a1-2)Gal(b1-4)GlcNAc(b1-3)Gal(b1-4)GlcNAc(b1-3)Gal(b1-4)GlcNAc
# Summary of the method: as §1
# [3] = target: Fuc(a1-2)[GalNAc(a1-3)]Gal(b1-4)[Fuc(a1-3)]GlcNAc
# Summary of the method: as §1
# [4] = target: Fuc(a1-3)[Gal(b1-4)]GlcNAc(b1-4)Gal(b1-4)[Fuc(a1-3)]GlcNAc(b1-4)Gal(b1-4)[Fuc(a1-3)]GlcNAc
# Summary of the method: as §1
# [5] = target: Fuc(a1-3)[Gal3S(b1-4)]GlcNAc6S
# Summary of the method: as §1
# [6] = target: Fuc(a1-4)GlcNAc
# Summary of the method: as §1
# [7] = target: Gal(a1-6)Glc
# Summary of the method: as §1
# [8] = target: Gal(b1-3)[Neu5Ac(a2-6)]GalNAc
# Summary of the method: as §1
# [9] = target: Gal(b1-4)GalNAc(b1-3)[Fuc(a1-2)]Gal(b1-4)GlcNAc
# Summary of the method: as §1
# [10] = target: Gal3S(b1-4)Glc6S
# Summary of the method: as §1
# [11] = target: Gal3S6S(b1-4)GlcNAc6S
# Summary of the method: as §1
# [12] = target: Gal4S(b1-4)GlcNAc
# Summary of the method: as §1
# [13] = target: Gal6S(b1-4)Glc6S
# Summary of the method: as §1
# [14] = target: Man(a1-2)Man(a1-2)Man(a1-3)[Man(a1-2)Man(a1-3)[Man(a1-2)Man(a1-6)]Man(a1-6)]Man(b1-4)GlcNAc(b1-4)GlcNAc
# Summary of the method: as §1
# [15] = target: Man(a1-2)Man(a1-2)Man(a1-6)[Man(a1-3)]Man
# Summary of the method: as §1
# [16] = target: Man(a1-2)Man(a1-3)[Man(a1-6)]Man(a1-6)[Man(a1-2)Man(a1-3)]Man(b1-4)GlcNAc(b1-4)GlcNAc
# Summary of the method: as §1
# [17] = target: Neu5Ac(a2-3)[GalNAc(b1-4)]Gal(b1-4)GlcNAc
# Summary of the method: as §1
# [18] = target: Neu5Ac(a2-8)Neu5Ac(a2-3)[GalNAc(b1-4)]Gal(b1-4)Glc
# Summary of the method: as §1
# [19] = target: Neu5Ac(a2-8)Neu5Ac(a2-8)Neu5Ac(a2-3)Gal(b1-4)Glc
# Summary of the method: as §1
# [20] = target: Neu5Gc(a2-3)Gal(b1-4)GlcNAc
# Summary of the method: as §1
binder,measurement,setting,value
"PEB3 Cj0289c (Campylobacter jejuni), Q9PIK7 (protein) MDVNLYGPGGPHTALKDIANKYSEKTGVKVNVNFGPQATWFEKAKKDADILFGASDQSALAIASDFGKDFNVSKIKPLYFREAIILTQKGNPLKIKGLKDLANKKVRIVVPEGAGKSNTSGTGVWEDMIGRTQDIKTIQNFRNNIVAFVPNSGSARKLFAQDQADAWITWIDWSKSNPDIGTAVAIEKDLVVYRTFNVIAKEGASKETQDFIAYLSSKEAKEIFKKYGWRE",glycan array binding signal (z-score),[1],1.6
same,glycan array binding signal (z-score),[2],-0.33
same,glycan array binding signal (z-score),[3],-0.226
same,glycan array binding signal (z-score),[4],-0.441
same,glycan array binding signal (z-score),[5],0.228
same,glycan array binding signal (z-score),[6],-0.029
same,glycan array binding signal (z-score),[7],1.25
same,glycan array binding signal (z-score),[8],-0.409
same,glycan array binding signal (z-score),[9],-0.381
same,glycan array binding signal (z-score),[10],1.38
same,glycan array binding signal (z-score),[11],2.8
same,glycan array binding signal (z-score),[12],0.039
same,glycan array binding signal (z-score),[13],1.36
same,glycan array binding signal (z-score),[14],-0.256
same,glycan array binding signal (z-score),[15],-0.192
same,glycan array binding signal (z-score),[16],-0.25
same,glycan array binding signal (z-score),[17],-0.332
same,glycan array binding signal (z-score),[18],-0.28
same,glycan array binding signal (z-score),[19],-0.456
same,glycan array binding signal (z-score),[20],-0.272
